Assay results taken from PubChem BioAssay AID624297 (National Center for Advancing Translational Sciences (NCATS), 2012).
The whole screen tested about 340,000 compounds, of which about 6,200 (1.8%) were called active. Roughly 10% stayed inconclusive and do not appear here. What follows is part of a selection rich in actives, with near analogues and random picks from the rest. A number with no mark means an inactive call. Calls come from the whole dose curve; as a rule, active = well fitted activation curve with a large enough effect; inconclusive = small, poorly fitted or top-dose-only effect; inactive = no such curve, though single readings can be large or run the other way.

assay: A quantitative high throughput screen for small molecules that induce DNA re-replication in SW480 colon adenocarcinoma cells.; note: nearly all actives have a fitted effect of over 55% in size; for re-replication activation: % of control where 0% means no effect; conditions: Hoechst DNA content imaging, 48 h; series mostly up to 46.1 µM; re-replication activation: at the top concentration
Summary of the method: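 Per well, 250 cells were exposed to pinned compound for 48 hr. Nuclear DNA was visualised with Hoechst (40 min, 37 C) and total object intensity recorded by fluorescence scanning.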
Potency is the fitted concentration of half-maximal effect.

| SMILES | re-replication activation | Potency |
| --- | --- | --- |
| Cc1ccc(COC(=O)CN2C(=O)NC3(CCCC3)C2=O)cc1 | -6.36% | – |
| COc1ccccc1NS(=O)(=O)c1ccc(C)c(C(=O)NNC(=O)c2csc(N3CCOCC3)n2)c1 | 2.11% | – |
| c1ccc2cc3c(NCCN4CCOCC4)ccnc3cc2c1 | – | 10.3 µM (active) |
| O=C1C=CN2CCCC2CC1 (stereo not drawn) | -4.38% | – |
| CC1CN(Cc2ccco2)C(=S)N(c2ccccc2)C1=O (stereo not drawn) | -2.33% | – |
| Cc1nc(N)nc(Cl)c1CCC1OCCO1 | -1.39% | – |
| O=C(Nc1ccc(O)cc1)c1ccccc1O | -4.02% | – |
| COC(=O)c1c(NC(=O)C2CC(C)=C(C)CC2C(=O)O)sc2c1CCCCC2 (stereo not drawn) | -9.14% | – |
| CCN(c1ccccc1)S(=O)(=O)c1ccc(C(=O)Nc2nccs2)cc1 | 0.483% | – |
| Nc1nc(-c2sc3nc4c(cc3c2N)CCCC4)nc(N2CCOCC2)n1 | – | 10.3 µM (active) |
| O=C(Nc1ccc(Sc2ccc(Br)cc2)cc1)c1ccco1 | -0.998% | – |
| Cc1cccc(CC2(O)C(=O)Nc3ccccc32)n1 (stereo not drawn) | -0.661% | – |
| O=C(CSc1nc2ccccc2c(=O)n1Cc1ccc(F)cc1)NCC1CCCO1 (stereo not drawn) | -1.49% | – |
| O=C(COC(=O)C1CCCO1)Nc1nc(-c2ccc(F)cc2)cs1 (stereo not drawn) | 4.83% | – |
| CN(C)/C=C/C(=O)c1cnc2sccn2c1=O | -1.67% | – |
| CCOc1ccc(-n2c(SCC(=O)Nc3cc(C(=O)O)ccc3Cl)nc3ccccc3c2=O)cc1 | -13.2% | – |
| COC(=O)C1CC2=C(CC(C)(C)CC2=O)N(c2ccccc2)C1=O (stereo not drawn) | -17.5% | – |
| O=C(COC(=O)c1c2c(nc3ccccc13)CCCC2)c1ccc(Br)s1 | -0.727% | – |
| CCCCN1CC(COc2ccccc2)Oc2cccc(F)c2S1(=O)=O (stereo not drawn) | -0.739% | – |
| O=C1c2ccccc2C(=O)C1C(=O)C1CC1 | 19.8% | – |
| Cc1cccc(-n2ncc3c(=O)[nH]c(SCC(=O)Nc4cc(C)on4)nc32)c1 | -3% | – |
| CC(NC(=O)C(=O)NN=C1CCC(C(C)(C)C)CC1)c1ccccc1 (stereo not drawn) | – | 0.731 µM (active) |
| CNC(=O)COC(=O)c1cc(-c2ccc(OC)cc2)nc2ccccc12 | -4.03% | – |
| Cc1nc2ccccc2c(C(=O)O)c1-c1ccccn1 | -10.2% | – |

| SMILES | re-replication activation | Potency |
| --- | --- | --- |
| NC(=O)C1(N2CCCC2)CCN(Cc2ccccc2)CC1 | -4.45% | – |
| CCOc1cc(C=NNC(=O)CCCC(=O)NN=Cc2ccc(O)c(OCC)c2)ccc1O | -6.49% | – |
| CCCCN(C)C(=O)C1CCN(Cc2ccccn2)CC1 | -0.529% [at 9.22 µM] | – |
| CC1CCCN(C(=O)Cn2c(=O)oc3cc(S(=O)(=O)N4CCCCC4C)ccc32)C1 (stereo not drawn) | -0.527% | – |
| O=[N+]([O-])c1ccc(C=NN=Cc2ccc([N+](=O)[O-])cc2)cc1 | 17.9% | – |
| CN1c2ccc(C=O)c3c(C=O)ccc(c23)N(C)C1(C)C | – | 3.26 µM (active) |
| CCOc1ccc(N(C(=O)c2snc(C(N)=O)c2N)C(C(=O)NCC2CCCO2)c2c[nH]c3ccccc23)cc1 (stereo not drawn) | 10.8% | – |
| Cc1cccc2cc3c(N)c(C(=O)N4CCCc5ccccc54)sc3nc12 | – | 5.17 µM (active) |
| CCOC(=O)CC(=O)CSc1nc(-c2ccccc2)cc(-c2ccc(Cl)cc2)c1C#N | – | 20.6 µM (active) |
| CC1(C)Cc2c(C#N)c(SCc3nc4ccccc4[nH]3)nc(N3CCOCC3)c2CO1 | – | 12.6 µM (active) |
| Cc1ccc(OCCNC(=O)c2cccc(S(=O)(=O)N3CCN(Cc4ccccc4)CC3)c2)cc1 | 11.6% | – |
| NS(=O)(=O)c1ccc(NC(=O)COC(=O)c2ccco2)cc1 | 0.0076% | – |
| Cc1ccc(S(=O)(=O)N2[C@@H](c3cccc4ccccc34)C(C(=O)O)=C[C@H]2C(C)(C)C)cc1 | -25.3% [at 9.22 µM] | – |
| COc1ccc(-c2cc(-c3ccc(N)cc3)nc(N)c2C#N)cc1OC | – | 23.1 µM (active) |
| O=C(Nc1cccc(Br)c1)C1CC(=O)N(C2CCCC2)C1 (stereo not drawn) | 3.19% | – |
| Cc1ccc(S(=O)(=O)N2CCOCC2)cc1NC(=O)COC(=O)c1cnccn1 | 1.9% | – |
| CCNC(=S)N1CCN(S(=O)(=O)c2ccc(Cl)s2)CC1 | 6.77% | – |
| O=C(NCCN1CCOCC1)c1cc(-c2cccs2)nc2ccccc12 | -5.04% | – |
| C#CCOCCOCCOCCNc1nc(N2CCN(C(=O)C([C@@H](C)O)n3cc([C@@H](N)CCCCN)nn3)CC2)nc(N2CCN(C(=O)[C@H](CCCCN)n3cc(CN)nn3)CC2)n1 (stereo partly drawn) | -4.36% | – |
| CN(C)c1ccc(/C=N/Nc2cc(N3CCOCC3)nc(N3CCOCC3)n2)cc1 | 5.95% | – |
| O=S(=O)(O)c1cc2onnc2c2ccccc12 | -4.34% | – |
| COC1=CC(=O)OC(c2ccc(OC)cc2)C1 (stereo not drawn) | -1.64% | – |
| O=C(CC1Nc2ccccc2NC1=O)Nc1ccccc1 (stereo not drawn) | – | 12.6 µM (active) |
| CNC[C@H]1Oc2c(NC(=O)C3CCCCC3)cccc2C(=O)N([C@H](C)CO)C[C@@H]1C | 4.46% [at 9.22 µM] | – |
